This is a sample that favours compounds with a hit; in the whole collection about 3.5% have one here.
KDM4E inh: JMJD2E (human) inhibition; B2RXH2; JMJD2E catalytic domain, FDH-coupled NADH fluorescence (FDH is formaldehyde dehydrogenase); Potency, µM (top dose mostly 57.1 µM), hits mostly inhibitors; 1.6% of 230,000 active; AID 2147; active = well fitted inhibition curve with a large enough effect, not every such curve was filed as active; inconclusive = small, poorly fitted or top-dose-only effect, or another doubt; inactive = no such curve, though single readings can be large or run the other way; note: nearly all actives have a fitted effect of over 50% in size
Tau ThT inhib: blocks human tau fibril formation measured by thioflavin T | 2.1% of 270,000 active | recombinant tau K18 P301L, heparin-induced fibrillization, ThT fluorescence | P10636 | AID 1460 | Potency, µM (top dose mostly 57.4 µM), hits mostly inhibitors; note: nearly all actives have a fitted effect of over 55% in size
Target sequence (P10636 561-689 P618L limits assumed): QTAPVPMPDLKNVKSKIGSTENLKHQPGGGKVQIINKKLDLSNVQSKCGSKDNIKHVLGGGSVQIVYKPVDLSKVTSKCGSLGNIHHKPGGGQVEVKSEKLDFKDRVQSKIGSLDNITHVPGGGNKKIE
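ThT emission at 510 nm, taken 1 hr after adding 30 uM dye, quantifies aggregates formed when 20 uM heparin acts on human tau K18 P301L for 6 hr at 37 C.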
Tau fibril FP: tau fibrillization inhibition (FP) | K18 P301L tau heparin fibrillization, Alexa594 FP, 6 h | Potency, µM (highest dose often 57.7 µM), actives largely listed as inhibitors | 0.39% of 280,000 active | AID 1468; note: nearly all actives have a fitted effect of over 55% in size
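FP of Alexa 594-tau after heparin (20 uM) induction. Substrate: human K18 P301L, 15 uM unlabeled, 0.24 uM labeled. Buffer 100 mM sodium acetate pH 7. 6 hr, 37 C.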
Tau fluor counter: counter-screen for tau fibril formation inhibitors. tau K18 P301L Alexa594 fluorescence, heparin fibrillization. 0.93% of 280,000 active. Potency, µM (top dose mostly 57.7 µM). AID 1463; note: nearly all actives have a fitted effect of over 55% in size
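Human tau K18 P301L (15 uM unlabeled, 0.24 uM Alexa 594-labeled) in 100 mM sodium acetate pH 7 with 20 uM heparin, 6 hr at 37 C. ThT 30 uM added, 1 hr ambient; Alexa 594 FP and total fluorescence read at 555/632 nm.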
TRb-SRC2 inh: TRbeta-SRC2 interaction inhibition; Potency, µM (top dose mostly 106 µM), usual class: inhibitors; 0.065% of 280,000 active; P10828; TRbeta-SRC2 peptide binding, fluorescence polarization; receptor liganded with 1 µM T3; note: nearly all actives have a fitted effect of over 50% in size
Target sequence (P10828 whole entry, looked up): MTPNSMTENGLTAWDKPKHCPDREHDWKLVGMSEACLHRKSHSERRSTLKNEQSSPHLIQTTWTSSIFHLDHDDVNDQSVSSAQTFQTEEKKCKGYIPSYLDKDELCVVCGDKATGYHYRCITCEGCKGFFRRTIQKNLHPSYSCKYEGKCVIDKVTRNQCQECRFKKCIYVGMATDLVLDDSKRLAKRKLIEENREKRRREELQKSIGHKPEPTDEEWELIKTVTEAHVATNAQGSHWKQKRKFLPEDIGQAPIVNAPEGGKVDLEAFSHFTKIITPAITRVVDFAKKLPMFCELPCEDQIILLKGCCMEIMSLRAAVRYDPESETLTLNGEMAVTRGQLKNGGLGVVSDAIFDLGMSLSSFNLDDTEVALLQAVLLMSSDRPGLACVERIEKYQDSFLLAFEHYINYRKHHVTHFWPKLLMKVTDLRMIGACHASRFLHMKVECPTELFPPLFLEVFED
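Fluorescence polarization of 20 nM Texas Red SRC2 peptide (20-aa NR interaction domain) bound to 0.6 uM human TRb ligand-binding domain, with 1 uM T3, after 5 hr at ambient temperature; inhibition seen as decreased polarization.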
TexasRed fluor: Texas Red fluorescence interference in TRb-SRC2 counter-screen | 0.29% of 280,000 active | AID 1479 | Potency, µM (highest dose often 106 µM) | TRb/SRC2 Texas Red total fluorescence interference; active = well fitted curve in either direction with a large enough effect; inconclusive = small, poorly fitted or top-dose-only effect
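Human TRb ligand-binding domain at 0.6 uM with 20 nM Texas Red SRC2 peptide in Tris buffer containing 1 uM T3 and 5% DMSO, incubated with compound 5 h at ambient temperature. Total fluorescence (555/632 nm) calculated as parallel + 2 × perpendicular.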
Large screens that a line does not name were inactive; [ ] = remark or other dose. Unless noted, calls come from the whole dose curve; as a rule, active = well fitted curve in the direction sought with a large enough effect; inconclusive = small, poorly fitted or top-dose-only effect, or another doubt; inactive = no such curve, though single readings can be large; an effect the other way counts as inactive or inconclusive.

COc1ccc(S(=O)(=O)Nc2cccc(-c3ccc(N4CCOCC4)nn3)c2)cc1F	none (no result: KDM4E inh)
O=C(Nc1cccnc1)c1cn(-c2ccccc2)nc1-c1cccs1	Tau fibril FP 28µM, Tau fluor counter 18µM[quencher]
Cc1ccc(O)c(NC(=O)c2cc([N+](=O)[O-])ccc2Cl)c1	none
COc1ccc(NS(=O)(=O)c2ccc3[nH]c4c(c3c2)CCCCC4)cc1	Tau ThT inhib inconclusive, Tau fluor counter 3.55µM[quencher], TexasRed fluor inconclusive (no result: KDM4E inh)
COC(=O)C1=C(C)N(Cc2ccco2)C(=O)/C1=C\c1ccc([N+](=O)[O-])cc1	KDM4E inh inconclusive, Tau ThT inhib 13µM, Tau fibril FP inconclusive, Tau fluor counter inconclusive
CN(Cc1ccccc1)C(=O)Cn1cccc1C(=O)c1ccccc1	none
COc1ccc(CCNCC(=O)N2C(C)CCCC2C)cc1OC (stereo unspecified)	KDM4E inh 31.6µM
CO/C=C\C=C/c1nnn(-c2ccc(Cl)cc2)n1	KDM4E inh 25µM
Cc1ccc(Nc2c(-c3c[nH]c4ccccc34)nc3ccccn23)cc1	Tau ThT inhib inconclusive, Tau fluor counter 8.91µM[quencher] (no result: KDM4E inh)
O=C1C(Cl)=C(N2CCN(c3ccccc3[N+](=O)[O-])CC2)C(=O)c2ccccc21	Tau ThT inhib 3.5µM, Tau fibril FP 10µM, Tau fluor counter 8.9µM[quencher]
O=C1CC(c2nc(-c3ccccc3)no2)CN1c1ccccc1 (stereo unspecified)	none (no result: KDM4E inh)
O=C(CCC(=O)N(CC(=O)NC1CCCC1)Cc1cccs1)Nc1nccs1	none
O=[N+]([O-])c1ccc(/C=C/C2=NN(c3ccccc3)C(c3ccco3)C2)cc1 (stereo unspecified)	Tau ThT inhib 3.5µM, Tau fluor counter inconclusive
Cc1ccc(C)c(S(=O)(=O)c2nnn3c2nc(Nc2ccc(F)c(Cl)c2)c2sccc23)c1	Tau ThT inhib inconclusive, Tau fibril FP 14µM, Tau fluor counter inconclusive (no result: KDM4E inh)
COCCCNC1=C(Cl)C(=O)c2ccccc2C1=O	Tau ThT inhib inconclusive
O=[N+]([O-])c1ccccc1NCCOc1ccccc1	Tau ThT inhib inconclusive, Tau fibril FP inconclusive
CCOc1ccc(CNS(=O)(=O)c2ccc(-c3cc(C(F)(F)F)on3)s2)cc1	Tau fibril FP inconclusive (no result: KDM4E inh)
COC(=O)c1ccc(NCCC(=O)O)cc1	none
CCN(CC)C(=S)SC1CCCCN(C(=O)c2ccc(F)cc2)C1=O (stereo unspecified)	none
NNC(=O)/C(=C\c1ccc(Br)cc1)NC(=O)c1cccs1	none
Cc1cc(NS(=O)(=O)c2ccccc2)c(C)c(Cl)c1O	none
COC(=O)c1ccc(Nc2nc(-c3ccc(C)cc3)nc3ccccc23)cc1	Tau fibril FP 3.5µM, Tau fluor counter inconclusive (no result: KDM4E inh)
COC(=O)Cc1[nH]n(-c2nc3ccccc3s2)c(=O)c1C(C)=Nc1ccc(C)cc1	KDM4E inh inconclusive, Tau ThT inhib inconclusive
CCOc1cc(/C=N/NC(=O)CNc2cccc(C)c2)ccc1OC(=O)c1ccccc1	Tau ThT inhib inconclusive, Tau fluor counter 14.1µM[quencher]
CC(=O)Nc1cc[n+](C(C)C(=O)c2ccc(Cl)cc2)cc1 (stereo unspecified)	none
NNc1nc2ccc(Cl)cc2s1	KDM4E inh inconclusive, Tau ThT inhib 22µM, Tau fibril FP inconclusive, Tau fluor counter 14µM[quencher]
O=C(Nc1nc2ccccc2s1)c1ccc(N2CCCCC2)c([N+](=O)[O-])c1	Tau ThT inhib 4.5µM, Tau fluor counter inconclusive
COc1cc(/C=C(/NC(=O)c2ccccc2)C(=O)Nc2ccccc2)c([N+](=O)[O-])cc1OC	none
Nc1ccc(C2=Nc3cccc4cccc(c34)N2)cc1	none
Cc1[nH]c(=O)[nH]c(=O)c1S(=O)(=O)N1CCCC(C(=O)N2CCN(c3cccc(C(F)(F)F)c3)CC2)C1 (stereo unspecified)	none
COc1ccc(COc2cc(-c3cccc(OC)c3)nc3ccc(NC(=O)c4ccc(OC)cc4)cc23)cc1	KDM4E inh inconclusive, Tau ThT inhib inconclusive, Tau fibril FP inconclusive, Tau fluor counter inconclusive
Cc1ccccc1C(=O)/C(C#N)=N/Nc1c(C)n(C)n(-c2ccccc2)c1=O	KDM4E inh inconclusive, Tau ThT inhib inconclusive
O=C(Cn1nc(C(F)(F)F)c2c1CCCC2)Nc1ccc(F)c(Cl)c1	Tau fibril FP inconclusive, Tau fluor counter inconclusive, TexasRed fluor inconclusive (no result: KDM4E inh)
CCOc1ccc(CNC(=O)Cn2cc3c(n2)-c2c(oc(C(=O)N4CCOCC4)c2C)CC3)cc1	none (no result: KDM4E inh)
O=S(=O)(Nc1ccc(-n2cccc2)cc1)c1ccc(Cl)c(Cl)c1	Tau fibril FP 14.1µM, Tau fluor counter inconclusive
Cn1nc(C(=O)NC2CCCCCC2)ccc1=O	none
Cc1cc(C)c2c(N)c(S(=O)c3ccc(C(C)(C)C)cc3)sc2n1 (stereo unspecified)	KDM4E inh inconclusive, Tau ThT inhib 25µM, Tau fibril FP inconclusive, Tau fluor counter inconclusive
Cc1cc(C(=O)CSc2nc(N)cc(=O)[nH]2)c(C)n1-c1ccc(OC(F)F)cc1	none
CCOc1ccc(C(=O)Nc2ccc3oc(-c4ccc(Br)cc4)nc3c2)cc1	none (no result: KDM4E inh)
O=C(Nc1nc(-c2ccccc2)cs1)c1ccc(N2CCOCC2)c([N+](=O)[O-])c1	Tau ThT inhib 8.9µM, Tau fluor counter inconclusive
CC(Cc1ccc(O)c(O)c1)C(C)Cc1ccc(O)c(O)c1 (stereo unspecified)	KDM4E inh 22.4µM, Tau ThT inhib inconclusive, Tau fluor counter 15.8µM[quencher]
O=C(Nc1cccc(Cl)c1)Nc1cc(S(=O)(=O)N2CCCCC2)ccc1Cl	Tau fibril FP 11µM, Tau fluor counter inconclusive
CC(=O)Nc1ccc(Nc2cc(-c3ccccc3)nc3ncnn23)cc1	none
O=c1n(Cc2ccc([N+](=O)[O-])cc2)c2ccccc2c2nc(-c3ccccc3)nn12	TexasRed fluor 100µM[quencher] (no result: KDM4E inh)
Cc1ccc(N2C(=O)/C(=C/c3ccco3)SC2=S)cc1	Tau ThT inhib inconclusive
C#CCN(Cc1ccco1)C(=O)c1cc(COc2ccc(F)cc2Cl)on1	KDM4E inh inconclusive, Tau ThT inhib 13µM
COc1cccc(/C=N/NC(=O)C(=O)NCc2ccco2)c1O	KDM4E inh 12.6µM
COc1cccc(-c2nc(SCC(=O)NCC3CCCO3)c(-c3ccc(Cl)cc3)[nH]2)c1 (stereo unspecified)	Tau ThT inhib inconclusive, Tau fluor counter 12.6µM[quencher] (no result: KDM4E inh)
COc1cc([N+](=O)[O-])cc(/C=N/NC(=O)Cn2cncn2)c1O	KDM4E inh 14µM
CCOC(=O)N1CCN(Cc2nc3c(c(=O)n(C)c(=O)n3C)n2Cc2cc(C)ccc2C)CC1	none
CN(C)c1ccc(N=C/C=C2\N(C)c3ccccc3C2(C)C)cc1	KDM4E inh inconclusive, Tau ThT inhib 5µM, Tau fluor counter inconclusive
CCN(CC)c1ccc(NC(=O)c2ccc3c(c2)c(C)c(C)n3C)cc1	Tau ThT inhib 4µM, Tau fluor counter inconclusive

Bioassay records from PubChem.
